Results with a measured potency or affinity are listed apart. Inconclusive results are not listed. Active and inactive are the calls of the source. Unless noted, the rule behind the calls is not given here.
What was measured:
[1] = cytotoxicity in PAX8-dependent RMG-1 cells, dose response, cell-based, cherry-pick (AID 687029;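 active = signal drop whose fitted half-maximal concentration is at most twice the top valid dose, in every test run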;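 note: cells exposed to compound for 96 hours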)
[2] = cytotoxicity in IOSE-T80 ovarian epithelial cells, dose response, selectivity assay for PAX8 inhibitor project, cell-based, cherry-pick (AID 687032;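 active = fitted half-maximal concentration for viability loss no higher than twice the top valid dose, in every repeat run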;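 note: cells exposed to compound for 96 h before reading; 0% = neutral control wells and -100% = 2 µM mitoxantrone kill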)
[3] = inhibitors of CMV-promoter luciferase reporter, dose response, counter-screen for Pax8 inhibitor project, cell-based, HEK293, luminescence, dry powder (AID 743020;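 active = signal-lowering compounds whose fitted half-maximal concentration is at or below twice the top tested dose in every run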;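 note: HEK293 cells stably expressing the CMV luciferase reporter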)
[4] = non-specific cell cytotoxicity, dose response, cytotoxicity control for PAX8 inhibitor project, plate reader, dry powder samples (AID 743021)
[5] = IGROV1 ovarian cancer cell cytotoxicity, dose response, PAX8 inhibitor project, plate reader, dry powder samples (AID 743043);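 note: more negative means fewer viable cells or more cytotoxicity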
[6] = NIH:OVCAR-3 ovarian cancer cell cytotoxicity, dose response, PAX8 inhibitor project, plate reader, dry powder samples (AID 743044); settings: max activity: at 35 µM, hits give low values unless noted
[7] = IOSE-T80 ovarian epithelial cell cytotoxicity, dose response, cytotoxicity control for PAX8 inhibitor project, plate reader, dry powder samples (AID 743045);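 note: 0% = neutral control median and -100% = positive control median; more negative values mean more cell killing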
[8] = A2780 ovarian cancer cell cytotoxicity, dose response, cytotoxicity control, plate reader, dry powder samples (AID 743046);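 note: 0% = neutral control wells and -100% = cytotoxic reference compound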
[9] = cytotoxicity in OVCAR8 ovarian cancer cells, dose response, PAX8 project, cell-based, plate reader, dry powder samples (AID 743197)

Measured: max activity

COc1ccc(S(=O)(=O)N(C)C[C@H]2OCCCC[C@@H](C)Oc3ccc(NS(=O)(=O)c4c(C)noc4C)cc3C(=O)N([C@H](C)CO)C[C@H]2C)cc1
inactive: [1] | [2] | [3] | [4] | [5] | [6] -13.5% | [7] | [8]

CC(C)CC#Cc1ccc2c(c1)O[C@@H](CN(C)Cc1ccncc1)[C@H](C)CN([C@@H](C)CO)S2(=O)=O
inactive: [1] | [2] | [3] | [4] | [5] | [6] 11.2% [at 4.2 µM, hits give low values] | [7] | [8] | [9]

CN1c2ccc(C#Cc3cccnc3)cc2[C@@H]2[C@@H](CCN2C(=O)Cc2cccnc2)[C@@H]1CO
inactive: [1] | [2] | [3] | [4] | [5] | [6] 17.5% [at 16 µM, hits give low values] | [7] | [8] | [9]

C[C@H](O)C#Cc1cnc2c(c1)C(=O)N([C@H](C)CO)C[C@H](C)[C@H](CN(C)Cc1ccc(-c3ccccc3)cc1)O2
inactive: [1] | [2] | [3] | [4] | [5] | [6] 9.01% [at 0.26 µM, hits give low values] | [7] | [8] | [9]

CN1C[C@@H]2[C@H](c3ccccc31)[C@H](CO)N2Cc1ccccc1Cl
inactive: [1] | [2] | [3] | [4] | [5] | [6] 22.5% | [7] | [8] | [9]

C[C@H](CO)N1C[C@H](C)[C@H](CN(C)Cc2ccc(C(F)(F)F)cc2)OCCCC[C@H](C)Oc2ccc(NC(=O)c3ccccc3)cc2C1=O
inactive: [1] | [2] | [3] | [4] | [5] | [6] -59.7% | [7] | [8]

C[C@@H]1CCCCO[C@H](CN(C)Cc2ccc(C(F)(F)F)cc2)[C@H](C)CN([C@H](C)CO)C(=O)c2cc(NS(=O)(=O)c3ccc(F)cc3)ccc2O1
inactive: [1] | [2] | [3] | [4] | [5] | [6] -10.2% | [7] | [8] | [9]

Cc1ccc(S(=O)(=O)N(C)C[C@@H]2OCCCC[C@H](C)Oc3ccc(NS(=O)(=O)c4ccc(F)cc4)cc3C(=O)N([C@H](C)CO)C[C@H]2C)cc1
inactive: [1] | [2] | [3] | [4] | [5] | [6] -6.55% | [7] | [8]

COc1ccc(S(=O)(=O)Nc2ccc3c(c2)C(=O)N([C@H](C)CO)C[C@@H](C)[C@H](CN(C)S(=O)(=O)c2ccc(F)cc2)OCCCC[C@H](C)O3)cc1
inactive: [1] | [2] | [3] | [4] | [5] | [6] -24.5% | [7] | [8]

C[C@@H]1CCCCO[C@H](CN(C)C(=O)NC2CCCCC2)[C@@H](C)CN([C@@H](C)CO)C(=O)c2cc(NC(=O)Nc3ccc(C(F)(F)F)cc3)ccc2O1
inactive: [1] | [2] | [3] | [4] | [5] | [6] 18.6% [at 2.1 µM, hits give low values] | [7] | [8] | [9]

Cc1cccc(-c2ccc([C@H]3[C@H](CO)N4CCCCN(S(=O)(=O)c5ccccc5C)C[C@@H]34)cc2)c1
inactive: [1] | [2] | [3] | [4] | [5] | [6] -11.5% | [7] | [8] | [9]

C[C@@H]1CCCCO[C@@H](CN(C)C(=O)Nc2ccc(C(F)(F)F)cc2)[C@H](C)CN([C@H](C)CO)C(=O)c2cc(NS(=O)(=O)c3ccccc3)ccc2O1
inactive: [1] | [2] | [3] | [4] | [5] | [6] 50.6% [at 8 µM, hits give low values] | [7] | [8]

C[C@@H]1CCCCO[C@H](CN(C)C(=O)C2CCCCC2)[C@@H](C)CN([C@@H](C)CO)C(=O)c2cc(NC(=O)Nc3ccccc3)ccc2O1
inactive: [1] | [2] | [3] | [4] | [5] | [6] 37.9% [at 1 µM, hits give low values] | [7] | [8] | [9]

C[C@@H]1CN([C@@H](C)CO)C(=O)c2cc(NS(=O)(=O)c3ccccc3)ccc2O[C@@H](C)CCCCO[C@@H]1CN(C)Cc1ccc(C(F)(F)F)cc1
inactive: [1] | [2] | [3] | [4] | [5] | [6] -5.59% | [7] | [8] | [9]

C[C@@H]1CN([C@@H](C)CO)C(=O)c2cc(NS(=O)(=O)c3ccc(Cl)cc3)ccc2O[C@@H](C)CCCCO[C@H]1CN(C)Cc1ccc(C(F)(F)F)cc1
inactive: [1] | [2] | [3] | [4] | [5] | [6] 22.1% [at 16 µM, hits give low values] | [7] | [8] | [9]

C[C@@H]1CCCCO[C@H](CN(C)C)[C@H](C)CN([C@H](C)CO)C(=O)c2cc(NC(=O)Nc3cccc4ccccc34)ccc2O1
inactive: [1] | [2] | [3] | [4] | [5] | [6] 24.8% [at 4.2 µM, hits give low values] | [7] | [8] | [9]

COc1cccc(S(=O)(=O)N(C)C[C@@H]2Oc3cc(C4=CCCCC4)ccc3S(=O)(=O)N([C@@H](C)CO)C[C@H]2C)c1
inactive: [1] | [2] | [3] | [4] | [5] | [6] -34.5% [at 0.5 µM, hits give low values] | [7] | [8]

C[C@H]1CCCCO[C@H](CN(C)C(=O)Nc2ccc(F)cc2)[C@@H](C)CN([C@@H](C)CO)C(=O)c2cc(NC(=O)Nc3ccc(C(F)(F)F)cc3)ccc2O1
inactive: [1] | [2] | [3] | [4] | [5] | [6] 8.44% [at 16 µM, hits give low values] | [7] | [8]

C[C@@H]1CCCCO[C@@H](CN(C)S(=O)(=O)c2cccs2)[C@H](C)CN([C@H](C)CO)C(=O)c2cc(NC(=O)Nc3ccc(C(F)(F)F)cc3)ccc2O1
inactive: [1] | [2] | [3] | [4] | [5] | [6] 9.36% [at 2.1 µM, hits give low values] | [7] | [8]

C[C@@H]1CN([C@H](C)CO)C(=O)c2cc(NS(=O)(=O)c3ccc(F)cc3)ccc2O[C@@H]1CN(C)Cc1ccc(C(F)(F)F)cc1
inactive: [1] | [2] | [3] | [4] | [5] | [6] -4.85% | [7] | [8] | [9]

CCCN1[C@H](C(=O)N2CCOCC2)[C@@H](CO)[C@@H]2Cn3c(ccc(/C=C/c4ccccc4)c3=O)[C@@H]21
inactive: [1] | [2] | [3] | [4] | [5] | [6] -10.3% [at 0.5 µM, hits give low values] | [7] | [8]

C[C@@H]1CCCCO[C@H](CN(C)Cc2ccc(Cl)c(Cl)c2)[C@H](C)CN([C@@H](C)CO)C(=O)c2cc(NC(=O)Nc3ccc(F)cc3)ccc2O1
inactive: [1] | [2] | [3] | [4] | [5] | [6] 22.7% [at 8 µM, hits give low values] | [7] | [8]

C[C@@H]1CN([C@@H](C)CO)C(=O)c2ccccc2-c2ccccc2CO[C@@H]1CN(C)Cc1ccc2c(c1)OCCN2C
inactive: [1] | [2] | [3] | [4] | [5] | [6] 3.55% | [7] | [8] | [9]

Cc1ccc(S(=O)(=O)N(C)C[C@H]2Oc3ccc(NC(=O)Nc4ccc(C(F)(F)F)cc4)cc3CC(=O)N([C@H](C)CO)C[C@@H]2C)cc1
inactive: [1] | [2] | [3] | [4] | [5] | [6] 49.2% [at 16 µM, hits give low values] | [7] | [8] | [9]

COc1ccc(NC(=O)Nc2ccc3c(c2)C(=O)N([C@@H](C)CO)C[C@@H](C)[C@@H](CN(C)Cc2ccc(Cl)c(Cl)c2)OCCCC[C@@H](C)O3)cc1
inactive: [1] | [2] | [3] | [4] | [5] | [6] -14.2% | [7] | [8]

C[C@@H]1CN([C@@H](C)CO)C(=O)c2cc(N(C)C)ccc2O[C@@H]1CN(C)Cc1ccc(Oc2ccccc2)cc1
inactive: [1] | [2] | [3] | [4] | [5] | [6] -18.3% | [7] | [8] | [9]

C[C@@H]1CCCCO[C@@H](CN(C)Cc2ccc(Cl)c(Cl)c2)[C@H](C)CN([C@H](C)CO)C(=O)c2cc(NS(=O)(=O)c3ccc(F)cc3)ccc2O1
inactive: [1] | [2] | [3] | [4] | [5] | [6] -22% | [7] | [8]

C[C@@H]1CN([C@H](C)CO)C(=O)c2cc(NC(=O)Nc3ccc(F)cc3)ccc2O[C@@H](C)CCCCO[C@H]1CN(C)Cc1ccc(Cl)c(Cl)c1
inactive: [1] | [2] | [3] | [4] | [5] | [6] 26% | [7] | [8] | [9]

COc1ccccc1-c1ccc2c(c1)O[C@H](CN(C)Cc1ccc3c(c1)OCO3)[C@H](C)CN([C@@H](C)CO)S2(=O)=O
inactive: [1] | [2] | [3] | [4] | [5] | [6] 20.4% [at 4.2 µM, hits give low values] | [7] | [8] | [9]
